Shown are actives, neighbours in structure and some others; about 3.4% of the full set was active somewhere.
ADAM17 inh = inhibitors of human ADAM17. P78536. recombinant ADAM17, EDANS/DABCYL FRET peptide cleavage. inhibition, % at 6.95 µM. 370,000 tested, 0.83% active. AID 720648;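 active = inhibition above the mean of compounds lying between control limits plus 3 SD, set per campaign, cut at about 8.5% in these data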;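 note: 0% = DMSO-only wells as the low control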
ADAM10 inh = inhibits human ADAM10. recombinant ADAM10, EDANS/DABCYL FRET peptide cleavage, 3 h. 370,000 tested, 0.62% active. inhibition, % at 7 µM. AID 720582. O14672;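 active = inhibition above a per-campaign cutoff equal to the mean of compounds falling between control-based bounds plus 3 SD, cut at about 20% in these data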;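 note: 0% = DMSO wells while the 100% control is not disclosed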
proKLK7 act = activates the human kallikrein-7 zymogen; activation, % at 7 µM; AID 652039; purified proKLK7, EDANS-DABCYL substrate fluorescence; 100% is mature enzyme control, 0% vehicle; 370,000 tested, 0.9% active; P49862;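 active = activation above the mean of all tested compounds plus 3 SD, computed per campaign excluding outliers beyond control limits, cut at about 13% in these data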
sPLA2-III inh = Blocks human group III sPLA2 activity; QFRET BODIPY PC-A2 liposome hydrolysis, fluorescence; inhibition, % at 12.2 µM; 370,000 tested, 0.56% active; AID 743126;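 active = inhibition above mean plus 3 SD of compounds lying within the high and low control bounds, cut at about 19% in these data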;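 note: 0% = median of test compound wells and 100% = no enzyme DMSO wells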
Target sequence (Q9NZ20 whole entry, looked up): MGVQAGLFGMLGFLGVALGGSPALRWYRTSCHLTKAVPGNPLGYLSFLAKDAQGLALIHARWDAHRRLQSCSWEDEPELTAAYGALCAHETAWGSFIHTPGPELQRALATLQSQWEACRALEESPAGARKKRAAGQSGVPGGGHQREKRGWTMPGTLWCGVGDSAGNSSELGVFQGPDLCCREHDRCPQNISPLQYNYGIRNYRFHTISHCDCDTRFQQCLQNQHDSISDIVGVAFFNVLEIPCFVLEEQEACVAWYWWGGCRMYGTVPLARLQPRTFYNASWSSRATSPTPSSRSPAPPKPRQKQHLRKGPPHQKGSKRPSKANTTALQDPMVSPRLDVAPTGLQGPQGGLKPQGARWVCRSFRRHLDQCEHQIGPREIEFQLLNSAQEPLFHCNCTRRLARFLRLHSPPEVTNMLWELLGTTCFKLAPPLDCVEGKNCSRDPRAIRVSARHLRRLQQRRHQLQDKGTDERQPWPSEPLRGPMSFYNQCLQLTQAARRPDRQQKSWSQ
NRP1-CendR mod = NRP-1/CendR interaction modulation | FAM-RPARPAR peptide binding to NRP-1, fluorescence polarization | O14786 | 360,000 tested, 0.85% active | inhibition, % at 25 µM | AID 602438;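 active = inhibition or corrected inhibition above about 18%, plus a signal ratio from 0.5 to 1.5, limit read from the data, passing the limit was not always enough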
An asterisk follows results filed as active; i = inactive; . = no result given.

SMILES	ADAM17 inh	ADAM10 inh	proKLK7 act	sPLA2-III inh	NRP1-CendR mod
CCN(C(=O)CSc1nnc(-c2ccccc2Cl)n1C1CCCC1)C1CCS(=O)(=O)C1 (stereo unspecified)	-3	-7	0	1	20*
CCN(CC)CCNC(=O)c1cc2c(-c3ccc(Cl)cc3)nn(C)c2s1	-184	i	17*	6	0
NC(=O)C1CCN(c2nc(-c3ccccc3F)cs2)CC1	4	5	0	6	25*
O=C(NCC1CC1)c1onc(CSc2nc3ccccc3[nH]2)c1C(=O)NCC1CC1	-5	4	1	-3	26*
O=C(NCCCl)c1ccc(OCc2ccccc2)cc1Cl	-3	-7	0	22*	-1
O=S1(=O)CC2c3ccccc3CN2CN1CCc1ccccc1 (stereo unspecified)	-3	0	0	4	.
CCN1C(=O)C(CC(=O)Nc2ccc(F)cc2)N(Cc2cccs2)C1=S (stereo unspecified)	3	6	0	-34	17
Nc1nonc1-n1nnc(C(=O)N/N=C/c2cccc(F)c2)c1CN1CCCC1	-5	-11	-1	3	-7
COc1ccc(NC(=O)CN2CCN(c3nc(-c4cccc(OC)c4)cs3)CC2)cc1	9	20*	0	3	-4
CCN(CC)S(=O)(=O)c1ccc(OC)c(NC(=O)c2cccs2)c1	-1	6	0	1	25*
O=C(CNC(=O)c1ccccc1)NCCCSc1ccccc1	-3	-2	0	-2	27*
Cc1c(-n2cc(C(=O)O)c(=O)c3cc(F)c(N4CCCC4)c(F)c32)c(=O)n(-c2ccccc2)n1C	-5	-3	0	-4	1
Cc1nn(S(=O)(=O)c2ccc(Cl)cc2)c(C)c1Sc1ccc([N+](=O)[O-])cc1	1	-11	0	10	2
CC1(C(=O)NCc2cccc(C(F)(F)F)c2)CCN1Cc1cc2ccccc2o1 (stereo unspecified)	3	4	0	-8	0
S=C(Nc1cccc2ccccc12)NN1CCOCC1	-8	-16	-1	6	25*
Cc1ccc2c(c1)-c1cc(C)nn1C(c1sccc1C)N2 (stereo unspecified)	-4	-36	-1	-1	27*
Cc1ccc2cc(C(c3nnnn3C3CCCC3)N(Cc3ccco3)Cc3cccs3)c(=O)[nH]c2c1 (stereo unspecified)	0	-13	-6	-9	-15
COc1nc(Nc2ccc(O)cc2)nc(OC(C(F)(F)F)C(F)(F)F)n1	2	7	0	-11	6
Cc1ccccc1NC(=O)Cn1c(C)nc2ccc(N)cc2c1=O	-190	i	1	8	24*
O=C(NCc1ccccc1)C1=C[C@@H](C2CC2)C[C@@H](OCc2ccc(CO)cc2)O1	6	4	0	-3	21
CCCN(C(=O)Cn1c(C(F)(F)F)nc2ccccc21)C1CCS(=O)(=O)C1 (stereo unspecified)	1	-17	0	11	45*
COC(=O)[C@@]12CCCCC=C1N(CCc1ccc(Cl)cc1)C(=O)[C@H]2CC(=O)NCCC(C)C	-3	-2	0	-6	.
Clc1ccc(/C=N/c2c(-c3ccco3)nc3ccccn23)cc1	-34	-76	2	-2	36*
Cc1ccc(S(=O)(=O)N(C)c2ccc(OCc3cccc(C)c3)cc2)cc1	3	2	0	-10	-1
O=C(O)c1ccc(C(=O)Nc2cccc3ccccc23)c(C(=O)O)c1	-34	-86	-3	1	25*
SMILES	ADAM17 inh	ADAM10 inh	proKLK7 act	sPLA2-III inh	NRP1-CendR mod
COCC1CCN(Cc2nc(Cc3ccccc3Cl)no2)CC1	-6	-7	0	5	21*
COc1cccc(NC(=O)CSC2=NN3CCCC(=O)N=C3S2)c1	-1	-6	0	-2	30*
CCOC(=O)c1cc2c(=O)n3ccccc3nc2n(Cc2ccco2)c1=NC(=O)c1ccc(OC)cc1OC	i	i	17*	1	-58
CC(C)CCN1CCC(n2nccc2NC(=O)c2ccc3c(c2)OCO3)CC1	-4	-4	0	-2	35*
C[C@@H](C(=O)NCCCCCC(=O)O)n1nnc2ccccc2c1=O	-3	-4	0	-1	4
O=C(CSc1nnc(-c2cccnc2)n1C1CCCCC1)NC1CCCCCC1	1	-2	-1	3	.
COC(=O)C1CN(Cc2cn(Cc3ccc(Cl)cc3)nn2)CCS(=O)(=O)N1Cc1ccc(Cl)cc1 (stereo unspecified)	2	3	1	-13	.
Cc1cccc(/C=N/n2c(-c3ccccc3)n[nH]c2=S)c1O	1	0	0	3	9
Cc1ccc(NC(=O)COC(=O)CCc2c(C)nc3ncnn3c2C)cc1C	0	2	0	5	24*
COc1ccc(S(=O)(=O)N2CCN(Cc3cccc(F)c3)CC2)cc1	-1	-2	0	-2	7
c1ccc(CSc2nccc(-c3ccco3)n2)cc1	-2	-7	0	4	-34
C[C@H]1CCC[C@]2(O[C@@H](CCO)C[C@@H](O)[C@@H]2O)O1	5	-1	-1	9	5
COc1ccc(C)cc1NC(=O)c1cccc(C(=O)Nc2cc(C)ccc2OC)c1	-4	-10	0	4	33*
CN(C(=O)c1cccc(NC(=O)Cc2ccc(NC(=O)C3CCCN(C(=O)c4ccccc4)C3)cc2)c1)C1CC1 (stereo unspecified)	-3	-18	0	-1	.
CCCCN(C)C(=O)CN1C(=O)C2CCCCN2C(=O)c2ccccc21 (stereo unspecified)	4	-9	0	-1	.
CCOc1ccc(/C(O)=C2/C(=O)C(=O)N(c3ccccn3)C2c2ccc(Cl)cc2)c(C)c1 (stereo unspecified)	0	2	9	-13	-6
CCn1cc(C(=O)N2CCN(C(=O)c3ccco3)CC2)c2cc(OC)c(OC)cc2c1=O	-6	-16	-1	11	24*
CCN(C[C@H]1N[C@@](Cc2ccccc2)(C(=O)OC)[C@H]2C(=O)N(Cc3ccccc3)C(=O)[C@@H]12)S(=O)(=O)c1ccc(OC)cc1	8	8	0	-3	26*
O=C(C[C@@H]1C/C=C\CC[C@H](Cc2ccc(F)cc2)C(=O)OC[C@@H]2CCCN2C1=O)NCCO	-1	-1	0	4	20*
CCOC(=O)CCC(=O)c1c(C)oc2ccc(OC)cc12	9.9*	0	-1	10	1
CCN1C(=O)c2cccc3c(S(=O)(=O)Nc4ccccn4)ccc1c23	-11	-49	19*	-11	-1
Oc1cccc(C(O)CNCc2ccc(-c3ccccc3)cc2)c1 (stereo unspecified)	-40	-111	1	-21	28*
COc1ccc(C=CC(O)CCN2CCC3CCC(C3)C2)cc1 (stereo unspecified)	-3	-6	0	-1	24*
Cc1ccc(C(=O)N/C(=C\c2sccc2C)C(=O)NCc2ccco2)cc1	-2	2	0	-10	39*

High-throughput results: PubChem, several laboratories
